Screening data: PubChem, several laboratories
Compounds with a hit are over-represented: about 6.6% of the library has one in this group of screens.
NR3A LBD binder – modulates the human NR3A ligand-binding domain. AID 1259313. hit rate 2.5% among 340,000. Tm shift relative to glycine control, % at 25 µM. NR3A LBD differential scanning fluorimetry, Tm shift; 0% = protein alone, 100% = glycine-bound protein;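 active = melting temperature shift of at least 10% of the positive control shift, at one fixed dose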
CSC inhib – blocks cancer stem cells | cancer stem cell-like cells viability, luminescence | AID 2717 | inhibition, % at 7.5 µM | hit rate 1.1% among 300,000; in the data active = inhibition above about 75%; tested in HMLE shEcad cells
Mdm2-MdmX inh – inhibitors of human Mdm2/MdmX interaction. SaOS-2 split-luciferase Mdm2/MdmX complementation, luminescence. inhibition, % at 8 µM. hit rate 3% among 330,000. AID 485346;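 active = inhibition of at least 50% at 8 µM in the primary screen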
Target sequence (O15151 whole entry, looked up): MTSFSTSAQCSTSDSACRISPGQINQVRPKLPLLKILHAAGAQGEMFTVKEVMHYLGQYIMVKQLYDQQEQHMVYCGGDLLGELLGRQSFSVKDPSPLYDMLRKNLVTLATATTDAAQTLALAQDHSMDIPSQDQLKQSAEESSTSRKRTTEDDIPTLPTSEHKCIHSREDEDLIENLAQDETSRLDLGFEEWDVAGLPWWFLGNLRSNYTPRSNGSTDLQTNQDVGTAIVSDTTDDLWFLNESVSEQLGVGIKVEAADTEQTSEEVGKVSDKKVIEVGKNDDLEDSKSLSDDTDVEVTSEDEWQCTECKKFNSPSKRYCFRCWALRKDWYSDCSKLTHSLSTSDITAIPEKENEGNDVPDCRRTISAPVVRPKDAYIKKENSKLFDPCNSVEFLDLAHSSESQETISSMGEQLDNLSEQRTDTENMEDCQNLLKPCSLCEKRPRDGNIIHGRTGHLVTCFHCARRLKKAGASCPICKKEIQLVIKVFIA
Target sequence (Q00987 whole entry, looked up): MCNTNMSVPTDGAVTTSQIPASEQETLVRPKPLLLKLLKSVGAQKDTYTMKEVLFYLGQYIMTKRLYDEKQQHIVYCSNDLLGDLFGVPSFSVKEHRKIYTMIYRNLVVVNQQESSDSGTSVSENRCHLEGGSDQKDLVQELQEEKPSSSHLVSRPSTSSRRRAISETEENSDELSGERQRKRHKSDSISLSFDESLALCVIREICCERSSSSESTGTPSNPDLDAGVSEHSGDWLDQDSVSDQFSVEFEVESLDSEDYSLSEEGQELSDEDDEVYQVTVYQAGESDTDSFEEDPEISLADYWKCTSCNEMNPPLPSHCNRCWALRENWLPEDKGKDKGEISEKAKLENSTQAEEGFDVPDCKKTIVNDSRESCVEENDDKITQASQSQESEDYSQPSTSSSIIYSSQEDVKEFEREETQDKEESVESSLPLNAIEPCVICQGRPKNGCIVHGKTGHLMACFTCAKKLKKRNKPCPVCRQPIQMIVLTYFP
Gli-Sufu antag – Gli-Sufu pathway antagonism. hit rate 0.74% among 340,000. AID 588413. inhibition, % at 5 µM. Sufu-KO-LIGHT fibroblasts, Gli luciferase reporter luminescence;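 active = inhibition above about 55%, limit read from the data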;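 also: 0% = DMSO-treated cells and 100% = wells with medium but no cells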
Beta apoptosis – beta cell apoptosis inhibition. INS-1E cytokine-induced death, ATP luminescence, 48 h; percent of positive-control rescue, neutral wells zero. protection from apoptosis, % (no concentration beside the values). hit rate 0.8% among 300,000;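 active = Every replicate reaches about 75%, or at least half do and their mean reaches it too, limit read from the data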;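 also: 0% = cytokine-treated negative control wells and 100% = positive control rescue; higher means more ATP so stronger rescue from cytokine killing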
MPTP block – blocks calcium-induced mitochondrial swelling. isolated mouse mitochondria, Ca2+ swelling absorbance, 30 min. inhibition, % at 10 µM. hit rate 1.4% among 360,000. AID 602449;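 active = inhibition of 50% or more, scaled per plate between neutral and stimulator controls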;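 also: 0% = DMSO wells given calcium and 100% = 1 mM EGTA wells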
Mdm2-MdmX conf – human Mdm2/MdmX binding inhibition, confirmed; shares compounds with Mdm2-MdmX inh; luminescent assay; inhibition, % at 8 µM; hit rate 55% among 10,000; AID 489028; in the data active = inhibition above about 40%
FLuc counter – full-length luciferase inhibition in Mdm2/MdmX counter-screen; SaOS-2 full-length luciferase counterscreen, luminescence; shares compounds with Mdm2-MdmX inh; inhibition, % at 8 µM; hit rate 77% among 6,200;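 active = mean inhibition at 8 µM reaching about 37%, which flags the compound as non-specific, limit read from the data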;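 also: p53-null SaOS-2 cells with luciferase driven by a doxycycline-inducible promoter; compound on cells about two nights before reading with doxycycline added after day one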
* hit, by the source's call.

Screening COc1cccc(NC(=O)Nc2cc(C(=O)O)ccc2C)c1 returned NR3A LBD binder -3, CSC inhib -9, Mdm2-MdmX inh -5, Gli-Sufu antag 1, Beta apoptosis -7 and MPTP block -1.
Screening CCCNC(=O)C1(C)CCN(C(=O)c2ccc(OC(F)F)cc2)C1 (stereo not given) returned MPTP block 0.
`CCN(CC)CCNc1ncnc2c1sc1nc(N3CCCC3)c3c(c12)CC(C)(C)OC3` gave NR3A LBD binder 0, CSC inhib 20, Mdm2-MdmX inh 59*, Gli-Sufu antag 0, Beta apoptosis 3, MPTP block 35 and Mdm2-MdmX conf 32.
For N=c1c(S(=O)(=O)c2ccc(Cl)cc2)cc2c(=O)n3ccccc3nc2n1CCc1ccccc1 the results were CSC inhib 19, Mdm2-MdmX inh 63*, Beta apoptosis 3, MPTP block -1, Mdm2-MdmX conf 37 and FLuc counter 25.
`COc1cc(C(=O)NCCCCCCNC(=O)c2cc(OC)c(OC)c(OC)c2)cc(OC)c1OC` gave NR3A LBD binder -1, CSC inhib -13, Mdm2-MdmX inh 52*, Beta apoptosis -1, MPTP block 0 and Mdm2-MdmX conf 38.
`O=C(NC(=S)Nc1ccc(F)c(Cl)c1)C1CC1` gave NR3A LBD binder 1, CSC inhib 4, Mdm2-MdmX inh 15, Gli-Sufu antag -2, Beta apoptosis -1 and MPTP block 0.
For CCOC(=O)C1=C(O)/C(=C/c2cn(CC(=O)NCC3CCCO3)c3ccccc23)SC1=Nc1ccc(C)cc1 (stereo not given) the results were NR3A LBD binder 1, CSC inhib 76*, Mdm2-MdmX inh 99*, Gli-Sufu antag 11, Beta apoptosis 57, MPTP block 0, Mdm2-MdmX conf 92* and FLuc counter 47*.
Screening COc1cc(NC(=O)[C@H]2O[C@@H](n3ccc(N)nc3=O)[C@H](O)[C@@H]2O)cc(OC)c1OC returned MPTP block 1.
`CC1(C(=O)Nc2cccc3cccnc23)CCN1Cc1cccc2c1OCO2` (stereo not given) gave MPTP block -1.
Screening CCCCOC(=O)c1sc2nc(C)cc(C)c2c1N returned NR3A LBD binder -1, CSC inhib 11, Mdm2-MdmX inh -6, Gli-Sufu antag -44 and Beta apoptosis 3.
Screening COc1ccc(NC(=O)C2Cc3c(-c4ccc(Cl)cc4)ccnc3O2)cn1 (stereo not given) returned MPTP block 1.
Screening CCN1/C(=C/c2cccc[n+]2C)Sc2ccc(OC)cc21 returned NR3A LBD binder 1, CSC inhib 34, Mdm2-MdmX inh 74*, Gli-Sufu antag 77*, Beta apoptosis 105*, MPTP block -1, Mdm2-MdmX conf 48* and FLuc counter 78*.
Screening COC(=O)C1CCN(S(=O)(=O)CCNC(=O)c2ccc3c(c2)OCO3)CC1 returned NR3A LBD binder -1, Mdm2-MdmX inh 1, Gli-Sufu antag -8, Beta apoptosis -6 and MPTP block -1.
COc1ccc(-c2cc(-c3ccccc3)nc(SCC(=O)Nc3nccs3)c2C#N)cc1 was read as NR3A LBD binder 3, CSC inhib -6, Mdm2-MdmX inh 75*, Gli-Sufu antag 16, Beta apoptosis 6, MPTP block 0 and Mdm2-MdmX conf 14.
`CC(C)C(=O)N1CCN(c2ccc(NC(=O)c3ccc([N+](=O)[O-])o3)cc2)CC1` gave NR3A LBD binder 0, CSC inhib 21, Mdm2-MdmX inh 72*, Gli-Sufu antag 12, Beta apoptosis 3, MPTP block 4, Mdm2-MdmX conf 52* and FLuc counter 23.
Screening CN(Cc1ccccc1F)C(=O)c1cccc(NC(=O)CC2SC(N3CCCCC3)=NC2=O)c1 (stereo not given) returned NR3A LBD binder -1, Gli-Sufu antag 23 and MPTP block 1.
For CCCc1cc(=O)[nH]c(SCC(=O)c2c(N)n(C3CC3)c(=O)[nH]c2=O)n1 the results were NR3A LBD binder 2, Mdm2-MdmX inh 96*, Gli-Sufu antag 5, Beta apoptosis 1, MPTP block 0 and Mdm2-MdmX conf 14.
`C/C1=C\CCC2C(/C=C(\C)CC1)OC(=O)C2CN1CCCCC1` (stereo not given) gave NR3A LBD binder -1, CSC inhib 16, Mdm2-MdmX inh 60*, Gli-Sufu antag 4, Beta apoptosis -12, MPTP block -1 and Mdm2-MdmX conf 35.
`Cn1cnc2nc[nH]c2c1=S` gave NR3A LBD binder 0, Gli-Sufu antag -3 and MPTP block 0.
Cn1cc([N+](=O)[O-])c(C(=O)Nc2ccc(-c3nc4ccccc4o3)cc2)n1 was read as NR3A LBD binder -1, CSC inhib 104*, Mdm2-MdmX inh 52*, Beta apoptosis -9, MPTP block 1, Mdm2-MdmX conf 49* and FLuc counter 43*.
O=C1C=C(c2ccc(-c3ccccc3)c(F)c2)C[C@@H](c2ccc(Cl)cc2)C1 was read as NR3A LBD binder 0, CSC inhib 28, Mdm2-MdmX inh -2, Gli-Sufu antag -2, Beta apoptosis 2 and MPTP block 1.
`CSc1ccc(CN(C)C(=O)COc2ccc(C(=O)c3ccccc3)cc2)cc1` gave NR3A LBD binder -4, CSC inhib -11, Mdm2-MdmX inh 65*, Gli-Sufu antag -11, Beta apoptosis -13, MPTP block 2, Mdm2-MdmX conf 59* and FLuc counter 96*.
For CCCCN(CC)C(=O)c1cc2c(=O)[nH]c3ccc(C)cc3c2s1 the results were NR3A LBD binder -3, CSC inhib 9, Mdm2-MdmX inh 42, Gli-Sufu antag 11, Beta apoptosis 7 and MPTP block 1.
For CCCNC(=O)c1onc(CSc2ccc(F)cc2)c1C(=O)NCCOC the results were NR3A LBD binder -2, CSC inhib -22, Mdm2-MdmX inh 15, Gli-Sufu antag 6, Beta apoptosis 1 and MPTP block 0.
Screening CC1(C(=O)NS(=O)(=O)c2ccccc2Cl)CCN1C(=O)CC1CC1 (stereo not given) returned MPTP block 0.
